MsrA inh: bovine MsrA enzyme inhibitors, primary screen, biochemical, absorbance, HTS; purified bovine MsrA, absorbance read-out; inhibition, % at 15.5 µM; actives 0.75% (n = 360,000); in the data active means inhibition above about 4.5%;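 further: 0% = vehicle wells with enzyme and 100% = reference inhibitor wells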
PKA-R2B act: activators of PKA-R2B holoenzyme, primary screen, biochemical, fluorescence polarization, Cy5-IP20, human; actives 0.079% (n = 340,000); activation, % at 11.4 µM; cAMP-dependent protein kinase catalytic subunit beta (Homo sapiens) + cAMP-dependent …; AID 504700, 2011; PKA-R2B holoenzyme dissociation; R2B truncated from residue 108, S112A mutant; 0% DMSO only, 100% 113 µM cGMP;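 active means activation above a cutoff set at the mean over all compounds plus 3 SD, cut at about 18% in these data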;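 further: higher means more holoenzyme dissociation and a rise in polarization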
MsrA act: bovine MsrA enzyme activators, primary screen, biochemical, absorbance, HTS. Methionine sulfoxide reductase A (Bos taurus). purified bovine MsrA, absorbance read-out. activation, % at 10.6 µM. actives 0.3% (n = 360,000). AID 602163, 2012; in the data active means activation above about 7.5%;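 further: 0% = vehicle and 100% = reference activator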
PKA-R1A act: activators of PKA-R1A holoenzyme, primary screen, biochemical, fluorescence polarization, Cy5-IP20, bovine R1A, mouse PKAc | cAMP-dependent protein kinase type I-alpha regulatory subunit (Bos taurus) + … | PKA-R1A dissociation; scaled: DMSO 0%, 113 µM cGMP 100% | activation, % at 11.4 µM | actives 0.083% (n = 340,000) | AID 504707, 2011;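 active means percent activation above the mean of all tested compounds plus 3 SD, cut at about 19% in these data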;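 further: higher means more PKAc released from R1A so a rise in polarization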
R1A FP artifact: FP signal interference without PKA proteins, confirmation, artefact control for PKA-R1A activator project, biochemical, fluorescence polarization, triplicate; Cy5-IP20 peptide alone, fluorescence polarization artifact counterscreen; AID 504799, 2011; activation, % at 11.4 µM; shares compounds with PKA-R1A act; actives 7% (n = 280);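 active means mean activation over triplicate runs exceeds the adjusted cutoff derived for the parent primary screen, cut at about 19% in these data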;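 further: no PKA protein present so any polarization rise reflects compound interference; 0% = tracer peptide mix alone and 100% = mix with added PKA catalytic subunit; higher means stronger polarization artifact and likely false positive in parent screen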
PKA-R1A confirm: activators of PKA-R1A holoenzyme, confirmation, biochemical, fluorescence polarization, Cy5-IP20, triplicate; activation, % at 11.4 µM; PKA-R1A holoenzyme dissociation; actives 9% (n = 280); AID 504800, 2011; shares compounds with PKA-R1A act;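 active means mean activation over replicate wells exceeds the adjusted hit threshold taken from the earlier primary screen, cut at about 20% in these data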;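 further: 0% = holoenzyme mix with DMSO only and 100% = cGMP-activated control wells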
Target sequence (P00514 whole entry, looked up): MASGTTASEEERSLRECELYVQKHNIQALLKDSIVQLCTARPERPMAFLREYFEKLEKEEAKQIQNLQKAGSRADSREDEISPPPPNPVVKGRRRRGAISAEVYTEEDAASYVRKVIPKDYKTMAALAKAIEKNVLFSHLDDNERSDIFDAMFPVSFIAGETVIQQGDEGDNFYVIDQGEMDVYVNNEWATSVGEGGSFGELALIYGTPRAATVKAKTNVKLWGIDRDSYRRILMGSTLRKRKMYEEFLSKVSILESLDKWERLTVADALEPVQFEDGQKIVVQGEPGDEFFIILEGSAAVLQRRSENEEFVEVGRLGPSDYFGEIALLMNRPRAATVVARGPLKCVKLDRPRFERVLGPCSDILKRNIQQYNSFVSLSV
Numbers without * were called inactive. This is a sample that favours compounds with a hit; in the whole collection about 1.1% have one here.

What do the screens show for `O=C(CSCc1ccccc1)N1CCN(c2ccccc2)CC1`?
MsrA inh: -1; PKA-R2B act: 0; MsrA act: -3; PKA-R1A act: 19*; R1A FP artifact: 1; PKA-R1A confirm: 2

Results for CCOC(=O)c1c(NC(=O)c2c(C(=O)O)cccc2[N+](=O)[O-])sc2c1CCCC2 ?
MsrA inh: 2; PKA-R2B act: -8; MsrA act: -3; PKA-R1A act: 19*; R1A FP artifact: 4; PKA-R1A confirm: 1

What do the screens show for `CCOC(=O)c1c(NC(=O)CCC(=O)O)sc2c1CCCCC2`?
MsrA inh: 1; PKA-R2B act: 0; MsrA act: -7; PKA-R1A act: 20*; R1A FP artifact: 3; PKA-R1A confirm: 9

How did O=c1cc(-c2ccc(O)cc2)oc2ccccc12 do in these assays?
MsrA inh: 3; PKA-R2B act: -5; MsrA act: -4; PKA-R1A act: -9

How did COc1ccccc1NC(=O)c1cc2c(CO)cnc(C)c2oc1=Nc1cccc(C(N)=O)c1 do in these assays?
MsrA inh: 0; PKA-R2B act: -5; MsrA act: -3; PKA-R1A act: -3

What do the screens show for `O=C(CSCc1ccccc1)N1CCN(c2ccc(F)cc2)CC1`?
MsrA inh: 0; PKA-R2B act: -13; MsrA act: 4; PKA-R1A act: -9

How did COc1ccc([C@@H]2[C@@H]3C(=O)N(C(C)(C)C)C(=O)[C@@H]3[C@]3(CC(C)C)C(=O)N(c4cccc(F)c4)C(=O)N23)cc1 do in these assays?
MsrA inh: 0; PKA-R2B act: -2; MsrA act: -2; PKA-R1A act: 19*; R1A FP artifact: -3; PKA-R1A confirm: -5

Results for COc1ccc(C(=O)N2CCCC(Nc3ccc(C)c(C)c3)C2)c(OC)n1 (centres undefined) ?
MsrA inh: -1; PKA-R2B act: 12; MsrA act: -4; PKA-R1A act: 23*; R1A FP artifact: 2; PKA-R1A confirm: -4

Results for Cc1cc(C)n2nc(SCC(=O)c3ccc[nH]3)nc2n1 ?
MsrA inh: -1; PKA-R2B act: -2; MsrA act: -4; PKA-R1A act: 22*; R1A FP artifact: 5; PKA-R1A confirm: 2

Results for Cc1cccc(NS(=O)(=O)c2ccc(Oc3ccccc3)cc2)n1 ?
MsrA inh: 1; PKA-R2B act: -5; MsrA act: 0; PKA-R1A act: 20*; R1A FP artifact: 3; PKA-R1A confirm: 3

What do the screens show for `COc1ccc(-c2noc(CCC(=O)NCCc3ccccc3)n2)cc1OC`?
MsrA inh: 0; PKA-R2B act: 2; MsrA act: -1; PKA-R1A act: 19*; R1A FP artifact: -1; PKA-R1A confirm: 2

What do the screens show for `Cc1ccc(S(=O)(=O)NC(=O)NC(C)Cc2ccccc2)cc1` (centres undefined)?
MsrA inh: 0; PKA-R2B act: 2; MsrA act: -4; PKA-R1A act: 22*; R1A FP artifact: 0; PKA-R1A confirm: -1

What do the screens show for `COc1ccc(CC(=O)N2CCCc3ccccc32)cc1`?
MsrA inh: 0; PKA-R2B act: -8; MsrA act: -5; PKA-R1A act: 4

Results for CCOc1ccccc1NC(=O)C(OC(=O)c1ccc(O)cc1)c1ccccc1 (centres undefined) ?
MsrA inh: -1; PKA-R2B act: -7; MsrA act: -10; PKA-R1A act: -5

What do the screens show for `CCN1CCc2c(C#N)c(N3CCOCC3)nc(N3CCOCC3)c2C1`?
MsrA inh: 1; PKA-R2B act: -2; MsrA act: -3; PKA-R1A act: -7

Results for O=C(CSC1=NCCS1)NC(NC(=O)CSC1=NCCS1)c1ccccc1 ?
MsrA inh: 2; PKA-R2B act: 0; MsrA act: -8; PKA-R1A act: -8
